# Many of the other results were omitted from the sample, so hits are more common in it than they were.
# Tgondii IFNg – T. gondii growth inhibition with IFN-gamma, primary screen, cell-based; Toxoplasma gondii growth in IFN-gamma-treated host cells; active compounds read low; activity change, negative = inhibition, % (no concentration beside the values); hit rate 3.8% among 69,000; AID 1259416, 2018; in the data active = activity change below about -70%, passing the limit was not always enough;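 also: host cells are HeLa cells infected with Toxoplasma gondii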
# * hit, by the source's call; i = inactive; ! = not confirmed by another sample.
SMILES,Tgondii IFNg
Cn1ncc2c(NCc3ccccc3-n3ccnc3)nc(-c3cccnc3)nc21,-17
COC(=O)c1c(NCc2ccccc2OC)c2cccc(Cl)c2[nH]c1=O,-4
CC1(C)CC[C@]2(C(=O)O)CC[C@]3(C)C(=CCC4[C@@]5(C)CC[C@@H](O)C(C)(C)C5CC[C@]43C)C2C1 (some centres undefined),-58
O=C(O)CS(=O)(=O)/C=C/c1ccccc1,-4
Cc1cc(C(=O)NCc2ccc(N3CCOCC3)cc2)nn1C,-32
CC(=O)Nc1cccc(C(=O)N(Cc2ccsc2)CC(C)C)c1,-79*
COc1ccc2c(c1)NC1(CCN(C(=O)NCCc3ccccc3)CC1)c1cccn1-2,131
COc1ccc(OC)c(-c2cc(C(N)=O)ccc2C)c1,-76*
Cc1ccc(S(=O)(=O)N(C)C[C@H]2OCCCC[C@H](C)Oc3ccc(NC(=O)c4ccncc4)cc3C(=O)N([C@@H](C)CO)C[C@@H]2C)cc1,-98*
Cc1csc(CN2C[C@H]3CCCO[C@H]3[C@H](N3CCCC3)C2)n1,-1
Cn1ccc2c(-c3cccc(O)c3)ccnc21,-77*
CC1CCN(S(=O)(=O)c2ccc3c(ccc(=O)n3CC(=O)NC3CCCC3)c2)CC1,-54
COc1ccccc1CNC(=O)CC1N=C2c3ccccc3N=C(SCc3ccccc3Cl)N2C1=O (centres undefined),-4
Nc1c2ccccc2nc2ccccc12,-73*!
CC(=O)C1(O)Cc2c(O)c3c(c(O)c2C(OC2CC(N)C(O)C(C)O2)C1)C(=O)c1c(O)cccc1C3=O (centres undefined),-79*
COc1ccc2c3c([nH]c2c1)[C@@H](CO)N(S(C)(=O)=O)CC31CN(CC2CCOCC2)C1,22
CC1CCN(c2ncnc3c2cnn3CC(=O)NCc2ccc(F)cc2)CC1,-95*
C#C[C@]1(O)CCC2C3CCc4cc(OC5CCCC5)ccc4C3CC[C@@]21C (some centres undefined),-6
COCC(=O)N1C[C@H](C)[C@@H](OC)CN(C)C(=O)c2ccc(NC(=O)Nc3cccc(F)c3)cc2OC[C@@H]1C,-35
CC(C)OCC12CCCOC1CCN(C(=O)c1cccn1C)C2 (centres undefined),-47
Cn1cc(CN2CC[C@H]3C[C@@H](c4nccs4)O[C@H]3C2)cn1,77
Cc1ccsc1CN(C)Cc1ccc(C(=O)Nc2cnn(C)c2)cc1,-84*
Cc1nc(-c2ccccc2F)sc1C(=O)NCc1nc(Cc2ccccc2)no1,-6
CN(C)C(=O)c1ccc2c(c1)N(C)C(CC(=O)NCCn1ccnc1)CO2 (centres undefined),-2
CCc1cnc(N2CCC3(CC2)[C@H]2CN(CCOC)C[C@H]2C(=O)N3C)nc1,-56
SMILES,Tgondii IFNg
Cc1cccc(OC(C)c2nnc(NC(=O)C3=NN(C)C(=O)CC3)s2)c1C (centres undefined),-20
CN(Cc1ccccn1)C(=O)c1cc(-c2cnc(-c3cccc(F)c3)nc2)cn1C,170
NC(=O)c1cnc2n1CCN(C(=O)Cc1cccs1)C2,-6
C=C1SC(=Nc2ccccc2Cl)N(C(=O)c2sc3ccccc3c2Cl)C1(C)C,-28
Cc1ccc2[nH]c(-c3nc(CCN(C)C(=O)c4cccn4C)no3)cc2c1,48
COc1ccc(NC(=O)c2nc(Nc3ccc(Cl)cc3)c3ccccc3n2)cc1OC,-6
CC(C)c1cc(C(=O)O)nn1C1CCS(=O)(=O)C1 (centres undefined),13
O=C(c1cncs1)N1CC(=O)N(C2CCCCC2)CC(OCc2ccccc2)C1 (centres undefined),-6
CC1(C(=O)NCc2ccc(F)cc2F)CCN(C(=O)c2cccc(F)c2)CC1,31
Fc1ccc(Nc2nc(SCc3ccc(Cl)cc3)nc3ccccc23)cc1F,-21
O=C(CCSc1ccccn1)c1ccc(Cl)cc1,25
Cc1ccc(-c2csc(-c3cccn3CC(=O)N3CCC4(CC3)OCCO4)n2)cc1,13
COc1cccc(NC(=O)NCC2CCCN(C3CCOCC3)C2)c1 (centres undefined),-8
Cc1cc(C)c(CN(C)C(C)C(=O)N(C)C)c(-n2cccn2)c1 (centres undefined),-3
COc1ccc(-c2[nH]ncc2CNC(=O)c2ccc(N3CCOCC3)cc2)cc1,7
O=C(CC1CCCC1)N1CCC2(CC1)Nc1ccc(Cl)cc1-n1cccc12,59
Cc1ccc(F)c(-c2cnc(N)cn2)c1,-44
CCc1cccc2c(CC(=O)Nc3nc(C(C)=O)cs3)c(C)[nH]c12,155
COCC(=O)N1CCC2(CC1)CC(OCc1cccnc1)CO2 (centres undefined),5
CC(C)c1noc(-c2cc(=O)n(CC(=O)NCc3cccs3)c3ccccc23)n1,57
Cc1ccc(NC(=O)Cn2ncc3c(N4CCN(c5ccccc5)CC4)ncnc32)c(Cl)c1,197
COc1ccc(-n2c(=O)c(C(=O)NCC3CC3)c(O)c3cccnc32)cc1,6
CCOC(=O)CSCC(=O)c1ccc(OCc2ccc(Cl)c(Cl)c2)cc1,88
Cc1ccc2[nH]cc(CCN3CC(C(=O)N4CCc5ccccc5C4)CC3=O)c2c1 (centres undefined),211
Cc1ccc(CN(Cc2cc3cccc(C)c3[nH]c2=O)C(=O)c2ccco2)cc1,-79*
Cc1ccc(F)cc1NC(=O)c1c(O)c2cccnc2n(-c2cccc(F)c2)c1=O,-27
COc1ccc(-c2cc(C(=O)Nc3ccc(C)cc3-c3cc(C)[nH]n3)no2)cc1,-78*
CCC/C=C/c1ccc(NC2CC2)nn1,68
O=S(=O)(c1ccc(F)cc1F)N1CCc2nc(-c3ccccc3)sc2C1,37
